Most compounds without a hit are left out; they make up all but 27% or so of the library.
Cav3 T inh – blocks human Cav3.2 T-type calcium channel; Cav3.2-expressing cells, Fluo-4 calcium fluorescence FDSS; stronger effect = lower value; O95180; actives 4% (n = 100,000); B-score at 10 µM;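 active = single-dose well whose peak fluorescence ratio is a statistical outlier from its plate by either plate-standardised score or position-corrected B-score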
CYP2C9 inh – blocks human cytochrome P450 2C9; P11712; CYP2C9 Supersomes, luciferin-H conversion, luminescence; inhibition, % at 5 µM; actives 20% (n = 96,000);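 active = blocking of liver enzyme CYP2C9 beyond about 50% at 5 µM, limit read from the data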
CYP2C19 activ – cytochrome P450 2C19 (human) activation | P33261 | recombinant CYP2C19, luciferin-H EGE luminescence; stronger effect = higher value; 0 = fully inhibited enzyme, 1 = untreated enzyme | activation factor at 5 µM | 96,000 tested, under 10 active;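 active = activation factor of at least 2 at 5 µM in the primary screen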
Target sequence (P33261 whole entry, looked up): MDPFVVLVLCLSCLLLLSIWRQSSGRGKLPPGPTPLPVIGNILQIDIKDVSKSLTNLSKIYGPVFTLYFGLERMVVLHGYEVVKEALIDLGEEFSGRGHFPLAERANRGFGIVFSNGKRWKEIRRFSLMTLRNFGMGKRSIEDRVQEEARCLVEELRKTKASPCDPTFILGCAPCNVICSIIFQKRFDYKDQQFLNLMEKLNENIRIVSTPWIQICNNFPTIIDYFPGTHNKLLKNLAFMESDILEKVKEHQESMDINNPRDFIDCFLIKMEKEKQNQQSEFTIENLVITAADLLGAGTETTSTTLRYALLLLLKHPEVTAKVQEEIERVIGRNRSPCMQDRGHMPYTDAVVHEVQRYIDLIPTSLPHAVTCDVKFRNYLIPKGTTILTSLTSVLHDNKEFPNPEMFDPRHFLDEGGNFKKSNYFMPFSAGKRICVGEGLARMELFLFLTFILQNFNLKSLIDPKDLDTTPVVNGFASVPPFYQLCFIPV
CYP2C9 activ – CYP2C9 (human) activation; activation factor at 5 µM; P11712; AID 1024; recombinant CYP2C9, luciferin-H conversion, luminescence; stronger effect = higher value; factor 1 = untreated enzyme, 0 = blocked; actives 1.4% (n = 96,000);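 active = activation factor of 2 or more for CYP2C9 at a 5 µM dose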
CYP2C19 inhib – inhibitors of human CYP2C19; P33261; CYP2C19 Supersomes, luciferin-H EGE luminescence, 30 min; inhibition, % at 5 µM; actives 21% (n = 96,000); AID 778;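 active = CYP2C19 inhibition above a set limit at 5 µM in the primary screen, cut at about 50% in these data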
A number is an active result; - = inactive; . = not tested or not shown.

SMILES | Cav3 T inh | CYP2C9 inh | CYP2C19 activ | CYP2C9 activ | CYP2C19 inhib
CCc1ccc(OCC(O)CN2CCN(c3ccccc3)CC2)cc1 (stereo unspecified) | - | - | - | - | 67.0
COc1ccccc1NC(=O)N1CCC(c2nnc(SCC(N)=O)n2C)CC1 | - | - | - | - | -
COCCN=C1Sc2nc3c(C)cccc3cc2CN1Cc1ccco1 | - | 57 | - | - | -
CC1(OC(=O)c2cccs2)C(=O)C=C2C=C3CCCN3C=C2C1=O (stereo unspecified) | - | . | . | . | .
O=C(CSc1ncc(-c2ccc(F)cc2)[nH]1)N1CCCCC1 | - | - | - | - | 84
Cn1c(Sc2ccc(Cl)cc2)c(C=O)c2ccccc21 | - | 96 | - | - | -
Cc1ccc(C2Nc3ccccc3-c3nc4ccccc4n32)o1 (stereo unspecified) | - | . | . | . | .
Cc1ccc(NC2OC(CO)C(O)C(O)C2O)cc1 (stereo unspecified) | - | - | - | - | -
CCOc1ccc(NC(=O)NCC2CCN(c3ccc(OC)cc3)C2)cc1 (stereo unspecified) | - | - | - | - | -
Cc1cc(C(=O)NCc2cccs2)c(C)o1 | - | - | - | - | 50
N#CCN1CCN(CC(=O)Nc2ccc(OCc3ccccc3)cc2)CC1 | . | - | - | - | -
Cc1cccc(C2Nc3ccccc3C(=O)N2c2ccc(F)cc2)n1 (stereo unspecified) | - | . | . | . | .
CCCCC1=CC2=C(c3ccco3)C(=O)C(C)(OC(=O)c3ccc(OC)cc3)C(=O)C2=CN1C1CCCC1 (stereo unspecified) | - | . | . | . | .
O=C(NC(=S)N1CCCc2ccccc21)c1ccccc1 | - | - | - | - | 51.1
Cn1c(N)c(C(=O)COC(=O)Cn2cc(C(F)(F)F)ccc2=O)c(=O)n(C)c1=O | - | - | - | - | -
CC(C)c1nnc(NC(=O)c2cccnc2)s1 | - | - | - | - | -
O=C(OCC#CCSc1nc2ccccc2o1)c1ccco1 | - | 57 | - | - | 74
COc1ccc(-n2c(SCC(=O)Nc3ccccc3)nnc2-c2ccc(NS(=O)(=O)c3ccc(C)cc3)cc2)cc1 | - | - | - | - | -
CC(C)CC(=O)N1CCN(C(=O)CCC2CCCC2)CC1 | - | - | - | - | -
O=c1c2ccccc2nc(SCc2cccc(F)c2)n1Cc1ccco1 | - | 69 | - | - | -
CC(Cc1cccs1)NC(=O)Nc1ccc(Cl)cc1 (stereo unspecified) | - | - | - | - | 68
Cc1ccc(C)c(-c2csc(N)c2C(=O)OC(C)C)c1 | - | 67 | - | - | 69
COc1ccc(-c2nc(-c3cccc(C)c3)nc(Cl)c2C#N)cc1 | - | 69 | - | - | -
CCOc1cc(C(=O)N2CCC(CC3CC(c4ccccc4)=NO3)(C(=O)NCc3ccc(OC)cc3)CC2)cc(OCC)c1OCC (stereo unspecified) | - | . | . | . | .
COC(=O)c1cn(-c2ccc(Cl)cc2)c(=O)c2ccccc12 | - | 74 | - | - | 69
SMILES | Cav3 T inh | CYP2C9 inh | CYP2C19 activ | CYP2C9 activ | CYP2C19 inhib
COC(=O)c1c(NC(=O)c2nc3ncccn3n2)sc(C(=O)N(C)C)c1C | . | - | - | - | -
COc1cc(NC(=O)CSc2nnnn2-c2ccccc2)cc(OC)c1OC | - | - | - | - | -
COc1ccc(OC)c(NS(=O)(=O)c2ccc3c(c2)n(C)c(=O)n3C)c1 | - | - | - | - | 77.9
CCN(CC)C(=S)Sc1c(-c2ccccc2)c2cc(Cl)ccc2[nH]c1=O | - | - | - | - | -
COC(=O)C(O)(CC(=O)Nc1ccc(OC(F)(F)F)cc1)C(F)(F)F (stereo unspecified) | - | - | - | - | -
COC1(c2cc(-c3ccccc3)nc(N)n2)CCCCC1 | - | - | - | - | 53
CSc1nc2ccccc2n1C(=O)NC1CCCCC1 | - | - | - | - | -
Cc1ccc(Cn2nc(C)c(NC(=O)c3cc(-c4ccco4)on3)c2C)cc1 | . | - | - | - | -
O=S1(=O)[C@H]2C[C@@H]3C=C[C@]2(CN1Cc1ccc(C(F)(F)F)cc1)O3 | - | . | . | . | .
O=C(O)c1cc2cc(F)ccc2[nH]1 | - | . | . | . | .
COC(=O)c1onc(-c2c(C)cc(C)cc2C)c1C(=O)OC | - | - | - | - | -
CC(Sc1ccc2c(c1)OCCO2)C(=O)Nc1ncc(Cl)cc1Cl (stereo unspecified) | - | - | - | - | 69.6
N#Cc1c(-c2ccccc2)cc(C2CC2)nc1N | - | - | - | - | 80
CCCC(=O)NC(=S)Nc1ccccc1F | - | - | - | - | -
COc1ccc(C)cc1NC(=O)CSc1nnc(CC(=O)Nc2ccccc2C)n1C | - | - | - | - | 66
COCCCNC(=O)c1cccc(OC)c1OC | - | - | - | - | 56.5
Cc1ccc(-c2cc(C(=O)NCc3ccccn3)c3ccccc3n2)cc1C | - | 59 | - | - | -
CC(C)Cn1c(=O)c2c(c3ccccc31)OC(C)C(=O)N2 (stereo unspecified) | - | . | . | . | .
Cc1nn(Cc2ccccc2)c(C)c1NC(=O)c1noc2c1CCc1ccccc1-2 | -6.3 | 61 | - | - | -
CCc1cccc(OCC(=O)Nc2ccc(S(=O)(=O)Nc3onc(C)c3C)cc2)c1 | . | 80 | - | - | -
O=C(CSc1nnnn1C1CCCCC1)NCc1ccc2c(c1)OCO2 | - | 92 | - | - | 92
Cc1cccc(-c2csc(N)c2C(=O)OC(C)C)c1 | - | . | . | . | .
CCOC(=O)C1=C(C)NC(=S)N(C(C)=O)C1c1ccccc1 (stereo unspecified) | - | . | . | . | .
CC(C)C(C(=O)N1CCOCC1)N1C(=O)c2ccccc2C1=O (stereo unspecified) | - | - | - | - | -
CCn1c(SCC(=O)Nc2ccccc2C)nnc1-c1ccccc1O | - | 51.3 | - | - | 56.7
SMILES | Cav3 T inh | CYP2C9 inh | CYP2C19 activ | CYP2C9 activ | CYP2C19 inhib
COC(=O)C(NNc1ccccc1)(NC(=O)c1ccc(F)cc1)C(F)(F)F (stereo unspecified) | - | - | - | - | -
COc1cc(S(=O)(=O)NCC2OCCc3ccccc32)ccc1-n1cnnn1 (stereo unspecified) | - | 52.7 | - | - | 90.6
COc1ccc(S(=O)(=O)NCCSCc2ccco2)cc1OC | . | - | - | 2.2 | 60
c1ccc(-n2ncc3c2ncn2nc(-c4ccco4)nc32)cc1 | - | - | - | - | -
COc1cccc(Cn2c(C3CC3)nc3ccc(NC(=O)c4ccco4)cc3c2=O)c1 | - | - | - | - | -
Nn1c(Cc2cccc3ccccc23)nnc1SCn1nnc2ccccc2c1=O | - | - | - | - | -
C=CCOC(=O)C1=C(C)NC(=O)NC1/C=C/c1ccccc1 (stereo unspecified) | - | - | - | - | -
O=C(CN1C(=O)CSc2ccccc21)NCCC1=CCCCC1 | . | - | - | - | -
O=C(CCC(=O)c1cccs1)c1cccs1 | - | . | . | . | .
O=C(C1CCN(S(=O)(=O)c2cccc3cccnc23)CC1)N1CCN(c2ccc(Cl)cc2)CC1 | - | - | - | 2.3 | 85.2
Cc1nc2ncnn2c(C)c1CCC(=O)NCc1ccco1 | - | - | - | - | -
CCOC(=O)C1=C(C)N=c2s/c(=C/c3ccccc3)c(=O)n2C1c1ccc(OC)c(OC)c1 (stereo unspecified) | - | - | - | - | -
